# Reference: PubChem BioAssay
# Unmarked numbers belong to inactive results. Active and inactive are the calls of the source.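 How the source made its calls: active means thallium flux through the channel raised or lowered by more than 3 SD from vehicle-only wells, actives on both sides; inactive means the rest.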
# What was measured:
# Test in all cases: BK channel mutant inhibitors and activators – cell-based, U2OS BacMam, thallium flux, beta subunits, selectivity assay, profiling panel (AID 1259406);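 further: initial slope of Thallos dye fluorescence rise after thallium is added; log ratio against the mean of 0.3% DMSO vehicle wells on the same plate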
# [1] = tested on: F380Y; settings: U2OS BacMam BK variants, at 30 µM
# [2] = tested on: F380Y/beta1; settings: U2OS BacMam BK variants, at 30 µM
# [3] = tested on: F380Y/beta2Delta; settings: U2OS BacMam BK variants, at 30 µM
# [4] = tested on: F380Y/beta4; settings: U2OS BacMam BK variants, at 30 µM
# [5] = target: Calcium-activated potassium channel subunit alpha-1 (Homo sapiens) + Leucine-rich repeat-containing protein 26 (Homo sapiens) (UniProt Q12791+Q2I0M4); settings: U2OS BacMam BK variants, F380Y/Slo1WT/gamma1, at 30 µM
# Sequence of Calcium-activated potassium channel subunit alpha-1 (Homo sapiens) + Leucine-rich repeat-containing protein 26 (Homo sapiens) (Q2I0M4 whole entry, looked up, one chain of several): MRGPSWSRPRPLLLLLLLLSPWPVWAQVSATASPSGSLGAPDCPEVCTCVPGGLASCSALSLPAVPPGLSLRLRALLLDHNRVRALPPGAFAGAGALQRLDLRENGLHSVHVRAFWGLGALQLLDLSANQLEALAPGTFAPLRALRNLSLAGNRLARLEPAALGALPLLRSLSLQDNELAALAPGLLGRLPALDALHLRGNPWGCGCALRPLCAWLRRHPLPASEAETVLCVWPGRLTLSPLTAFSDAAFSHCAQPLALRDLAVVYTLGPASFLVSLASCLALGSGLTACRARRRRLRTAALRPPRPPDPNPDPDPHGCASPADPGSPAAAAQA
# [6] = tested on: R275C; settings: U2OS BacMam BK variants, at 30 µM
# [7] = tested on: R275C/beta1; settings: U2OS BacMam BK variants, at 30 µM
# [8] = tested on: R275C/beta2Delta; settings: U2OS BacMam BK variants, at 30 µM
# [9] = tested on: R275C/beta4; settings: U2OS BacMam BK variants, at 30 µM
# [10] = tested on: R275C/Slo1WT/beta2; settings: U2OS BacMam BK variants, at 30 µM
SMILES,log fold change Tl+ flux [1],log fold change Tl+ flux [2],log fold change Tl+ flux [3],log fold change Tl+ flux [4],log fold change Tl+ flux [5],log fold change Tl+ flux [6],log fold change Tl+ flux [7],log fold change Tl+ flux [8],log fold change Tl+ flux [9],log fold change Tl+ flux [10]
CN1c2ccccc2C(C)(C)C12C=Cc1cc(Br)cc([N+](=O)[O-])c1O2 (stereo not given),0.0436,0.162 (active),0.0613,0.00641,0.0283,0.00244,0.132 (active),0.0868 (active),0.0424,-0.0665
Cc1nc(-c2ccc(S(=O)(=O)N3CCCN(c4ccc(C(F)(F)F)cn4)CC3)s2)cs1,0.00624,-0.00592,-0.0273,-0.105 (active),0.00148,-0.0736,-0.0131,-0.0332,-0.00508,0.0123
FC(F)(F)c1ccc(-c2csc(C3(c4ccc(Cl)cc4Cl)CC3)n2)cc1,-0.0289,0.000911,0.0443,-0.0216,0.0176,-0.00802,0.0119,-0.00666,0.0455,-0.0337
O=[N+]([O-])c1ccc(N2CCSCC2)cc1O,-0.0426,-0.0279,-0.0262,0.012,0.0289,-0.00302,-0.0429,-0.0453,-0.0292,0.0333
CS(=O)(=NS(=O)(=O)c1ccc(OC(F)(F)F)cc1)c1ccccc1 (stereo not given),0.0244,-0.0162,0.018,-0.00984,0.0614,0.00979,-0.0151,0.00446,0.0404,0.0068
Cc1ccc(C(=O)Cn2cc([N+](=O)[O-])nc2C)cc1,-0.00237,-0.0164,0.0463,-0.00425,-0.043,0.00593,0.0164,-0.0174,0.0383,0.0674
Cc1nc(C)c(C(=O)O)c(-c2ccsc2)c1C(=O)O,0.00149,0.0257,-0.0103,0.0238,0.0233,0.0307,0.0388,-0.00263,0.00868,0.0152
O=C(c1ccc(-c2cccs2)s1)c1ccc(F)cc1F,-0.00876,0.022,0.0129,0.0546,0.0119,-0.00813,0.00849,0.0495,-0.00599,0.0293
CCCCC#Cc1ccc(C(=O)NNC(=O)Nc2ccccc2)o1,0.0775,-0.0382,0.0115,0.00448,-0.0213,0.0317,0.0182,-0.00673,-0.0333,0.023
Clc1ccc(-c2nc(-c3cnccn3)no2)cc1,-0.0251,0.0188,-0.00983,0.0205,-0.00021,0.00752,-0.0226,0.0101,0.00987,0.0471
CC(=O)c1cc2cc(Cl)cc(Cl)c2oc1=O,0.0337,0.0359,-0.0227,-0.0296,-0.0196,-0.0332,0.029,0.0111,-0.0163,-0.0243
COC(=O)c1cc(-c2nc(-c3ccc(Cl)cc3Cl)cs2)c(SC)s1,-0.0122,-0.00509,0.0439,0.00731,0.00703,-0.00909,-0.0387,0.0331,-0.0197,-0.00912
O=C1CSC(=S)N1N=Cc1cccnc1,0.0409,0.00585,0.0225,0.0146,0.0179,0.0256,-0.0433,0.0173,0.00843,-0.022
N#Cc1c(F)cccc1NC1CCN(Cc2ccccc2)CC1,-0.0529,-0.0783,-0.0626,-0.103 (active),-0.0887,-0.0649,-0.0261,-0.0118,-0.0356,-0.0644
CCOC(=O)CCSC1=NC(c2cccs2)C(C(=O)OCC)=C(C)N1 (stereo not given),-0.00248,-0.0154,-0.0693,-0.0516,-0.0633,-0.0523,-0.0288,-0.0824,-0.0154,-0.0325
CC(c1ccccc1)n1c(SCc2cc(=O)oc3cc(O)ccc23)n[nH]c1=O (stereo not given),-0.0609,0.00559,0.0151,0.0558,0.0977,0.0366,0.0338,0.123 (active),0.102 (active),-0.0189
COc1cc(C(=O)Nc2ccccc2C(=O)NCCc2ccccn2)cc(OC)c1OC,7.8e-05,0.0128,0.0219,0.0635,0.037,0.0306,0.0367,0.0116,-0.0253,0.0509
CCOC(=O)c1nn(-c2ccc(C(C)(C)C)cc2)c(=O)c(C#N)c1C,-0.364 (active),-0.189 (active),-0.281 (active),-0.097 (active),-0.15 (active),-0.52 (active),-0.383 (active),-0.219 (active),-0.26 (active),-0.0278
Clc1ccc(Sc2cn[nH]c2-c2ccc3c(c2)OCCO3)cc1,-0.025,-0.0285,-0.0116,0.0103,-0.102,0.0336,-0.00464,-0.0611,-0.0292,-0.0512
CSc1n[nH]c(N)c1S(=O)(=O)C(C)C,0.0369,0.0175,0.0116,-0.00921,0.0306,-0.018,0.0133,-0.00282,0.0217,0.0141
COC(=O)c1cc(S(=O)(=O)N(Cc2ccc(OC)cc2)Cc2cccn2C)oc1C,-0.118 (active),-0.0838 (active),-0.0509,-0.483 (active),-0.414 (active),-0.56 (active),-0.496 (active),-0.122 (active),-0.289 (active),-0.135 (active)
O=S1(=O)CC(N2CCOCC2)c2ccccc21 (stereo not given),-0.0264,-0.00462,0.0333,0.00745,0.00701,-0.00299,0.0226,0.00722,0.00198,-0.0351
O=C1C(=Cc2cc(-c3ccccc3)c(C(F)(F)F)s2)CSc2ccc(Cl)cc21,0.00549,0.0168,0.0287,-0.022,-0.0261,-0.00201,-0.0099,-0.0048,0.0191,0.0572
CSc1cc(C(C)(C)C)[nH]n1,-0.125 (active),-0.0178,-0.218 (active),-0.423 (active),0.0568,0.0547,0.173 (active),-0.014,0.047,0.0223
COc1ccc(Oc2ccc([N+](=O)[O-])cc2C2=NC(=CN(C)C)C(=O)O2)cc1,-0.0336,-0.0257,-0.0604,-0.00321,-0.0547,-0.0108,-0.015,-0.0321,-0.00628,-0.0407
Clc1ccc(-c2cnc(-c3ccc(Cl)cc3)o2)cc1,0.0159,-0.0226,0.0345,-0.00734,-0.0607,0.0428,0.00118,0.0163,0.00237,-0.017
